Results published in PubChem BioAssay (EPA / NIEHS).
Values joined by “and” are separate entries in the source; they are usually repeats but may differ in a detail not shown here. Equal values may be shown once. Active and inactive are the calls of the source. How the source made its calls: active means hit-call score of the fitted dose curve at least 0.9, where 1 is the maximum; inactive means score below 0.9.

What was measured:
[1] = ATG_CRE_CIS: Attagene CIS-FACTORIAL HepG2 Assay for human cAMP Responsive Element (CRE) binding protein 3 (AID 2282926); conditions: HepG2 CRE cis-reporter, Attagene multiplexed mRNA; actives raise or lower the signal
Outline: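 Assay format: transient reporter transfection of HepG2, 24 h treatment, total RNA isolation with DNase I step. Reporter abundance read by fluorescence after PCR and capillary separation; DMSO-normalised gain or loss fitting.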

[2] = target: CCAAT/enhancer-binding protein beta (Homo sapiens) (UniProt P17676); test: ATG_C_EBP_CIS: Attagene CIS-FACTORIAL HepG2 Assay for human CCAAT/Enhancer Binding Protein (C/EBP) beta (AID 2282927); conditions: HepG2 Attagene cis-factorial transcription factor reporter; actives raise or lower the signal
Chain of CCAAT/enhancer-binding protein beta (Homo sapiens) (P17676 whole entry, looked up): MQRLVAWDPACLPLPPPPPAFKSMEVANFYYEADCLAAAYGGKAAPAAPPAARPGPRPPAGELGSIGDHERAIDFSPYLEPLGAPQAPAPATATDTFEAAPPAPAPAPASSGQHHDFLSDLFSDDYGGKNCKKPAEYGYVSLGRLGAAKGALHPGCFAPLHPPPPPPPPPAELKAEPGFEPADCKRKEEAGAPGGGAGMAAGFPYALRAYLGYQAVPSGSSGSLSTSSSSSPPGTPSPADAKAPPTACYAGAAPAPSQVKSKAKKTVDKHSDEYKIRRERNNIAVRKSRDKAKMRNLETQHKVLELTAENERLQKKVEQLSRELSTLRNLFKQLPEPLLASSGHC
Outline: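 Changes in reporter mRNA, rather than exogenous chimeric receptor activity, reflect native C/EBP signalling in transfected HepG2 cells dosed for 24 h; transcripts are detected by RT-PCR and capillary electrophoresis.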

[3] = ATG_CMV_CIS: Attagene CIS-FACTORIAL HepG2 Assay for human CMV (Internal Marker) (AID 2282928); conditions: HepG2 CMV promoter reporter, transcription factor profiling; actives raise or lower the signal;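 further: endpoint acts as a background internal control marker rather than a target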
Outline: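 24 h chemical treatment, HepG2 with transient multi-reporter transfection; RNA → oligo(dT) RT → PCR → 6-FAM extension → HpaI digest → CE fluorescence. Bidirectional fit, DMSO negative control.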

[4] = ATG_DR4_LXR_CIS: Attagene CIS-FACTORIAL HepG2 Assay for human Liver X Receptor (LXR), DR4 submotif (AID 2282929); conditions: HepG2 Attagene DR4 cis-reporter, mRNA transcription; actives raise or lower the signal
Outline: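 Readout: reporter transcript fluorescence after RT-PCR and capillary electrophoresis, fitted bidirectionally against DMSO controls. Human HepG2 liver cells carried transiently transfected multiplexed reporter constructs; endogenous transcription factor activity measured 24 h post-dosing.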

[5] = target: Aryl hydrocarbon receptor (Homo sapiens) (UniProt P35869); test: ATG_Ahr_CIS: Attagene CIS-FACTORIAL HepG2 Assay for human Aryl Hydrocarbon Receptor (Ahr) (AID 2282930); conditions: HepG2 AhR cis-factorial reporter transcription; actives raise or lower the signal
Chain of Aryl hydrocarbon receptor (Homo sapiens) (P35869 whole entry, looked up): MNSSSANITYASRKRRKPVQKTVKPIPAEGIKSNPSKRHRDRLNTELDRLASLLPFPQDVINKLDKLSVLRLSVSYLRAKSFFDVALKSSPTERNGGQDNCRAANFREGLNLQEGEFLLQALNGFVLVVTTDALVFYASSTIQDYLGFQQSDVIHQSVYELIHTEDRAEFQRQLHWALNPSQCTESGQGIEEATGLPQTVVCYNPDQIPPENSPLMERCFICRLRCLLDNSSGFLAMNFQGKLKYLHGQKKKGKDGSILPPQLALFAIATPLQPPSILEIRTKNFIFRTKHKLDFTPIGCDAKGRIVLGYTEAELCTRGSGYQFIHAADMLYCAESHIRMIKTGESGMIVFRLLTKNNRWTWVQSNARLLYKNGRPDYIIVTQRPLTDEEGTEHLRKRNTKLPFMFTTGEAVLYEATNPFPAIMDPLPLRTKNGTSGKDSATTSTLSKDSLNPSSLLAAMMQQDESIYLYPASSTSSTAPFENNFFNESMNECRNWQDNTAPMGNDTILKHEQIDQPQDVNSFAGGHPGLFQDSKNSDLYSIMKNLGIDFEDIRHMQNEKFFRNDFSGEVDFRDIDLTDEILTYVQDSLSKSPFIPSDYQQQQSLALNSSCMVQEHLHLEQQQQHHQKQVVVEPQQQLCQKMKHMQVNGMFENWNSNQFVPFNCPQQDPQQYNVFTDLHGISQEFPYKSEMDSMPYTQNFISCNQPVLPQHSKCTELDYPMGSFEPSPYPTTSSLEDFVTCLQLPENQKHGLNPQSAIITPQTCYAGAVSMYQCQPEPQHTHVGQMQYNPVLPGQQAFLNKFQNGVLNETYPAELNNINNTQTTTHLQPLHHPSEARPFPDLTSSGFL
Outline: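 HepG2, transient MRTU (cis) transfection, 24 h exposure. RNA → cDNA → PCR → 6-FAM primer extension → HpaI 2 h 37 C → CE. Fit: bidirectional, DMSO baseline.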

Structure (SMILES) | outcome [1] | outcome [2] | outcome [3] | outcome [4] | outcome [5] | AC50 [5] | AC50 [3] | AC50 [1] | AC50 [2] | AC50 [4]
C=CCc1ccccc1O | inactive | inactive | inactive | inactive | inactive | – | – | – | – | –
N#Cc1ccc(Cl)cc1 | inactive | inactive | inactive | inactive | inactive | – | – | – | – | –
O=S1(=O)OC(c2cc(Br)c(O)c(Br)c2)(c2cc(Br)c(O)c(Br)c2)c2ccccc21 | inactive | inactive | inactive | inactive | – | 26 µM (active) | – | – | – | –
CCCCCCCCCCBr | inactive | inactive | – | inactive | inactive | – | 163 µM (active) | – | – | –
CCCCCCCCBr | inactive | inactive | inactive | inactive | inactive | – | – | – | – | –
C[C@@H]1O[C@@H](O[C@H]2C[C@@H](O)[C@]3(CO)[C@H]4[C@H](O)C[C@]5(C)[C@@H](C6=CC(=O)OC6)CC[C@]5(O)[C@@H]4CC[C@]3(O)C2)[C@H](O)[C@H](O)[C@H]1O | – | – | inactive | – | inactive | – | – | 0.512 µM (active) | 0.0716 µM (active) | 0.207 µM (active)
O=NN1CCOCC1 | inactive | inactive | inactive | inactive | inactive | – | – | – | – | –
C=CC(=O)[O][Sn]([CH2]CCC)([CH2]CCC)[CH2]CCC | – | inactive | inactive | – | – | 0.704 µM (active) | – | 0.412 µM (active) | – | 0.607 µM (active)
COP(=S)(OC)Oc1cc(Cl)c(I)cc1Cl | – | – | – | – | inactive | – | 50.2 µM (active) | 29.6 µM (active) | 27.9 µM (active) | 46.6 µM (active)
CC(C)[C@@H](Nc1ccc(C(F)(F)F)cc1Cl)C(=O)OC(C#N)c1cccc(Oc2ccccc2)c1 (stereo not given in full) | inactive | inactive | inactive | inactive | inactive | – | – | – | – | –
CCC[CH2][Sn]([Cl])([Cl])[CH2]CCC | – | – | – | – | inactive | – | 0.721 µM (active) | 0.947 µM (active) | 0.33 µM (active) | 0.807 µM (active)
CCCSP(=S)(OCC)Oc1ccc(Cl)cc1Cl (stereo not given) | inactive | inactive | inactive | inactive | inactive | – | – | – | – | –
CCOP(=O)(OCC)OC(=CCl)c1ccc(Cl)cc1Cl | inactive | inactive | inactive | inactive | inactive | – | – | – | – | –
O=C1C[C@@H]2OCC=C3CN4CC[C@]56c7ccccc7N1[C@H]5[C@H]2[C@H]3C[C@H]46 | inactive | inactive | inactive | inactive | inactive | – | – | – | – | –
C[CH2][Hg][S]c1ccccc1C(=O)O | – | – | inactive | – | inactive | – | – | 2.94 µM (active) | 2.23 µM (active) | 5.13 µM (active)
Nc1nc(=S)[nH][nH]1 | inactive | inactive | inactive | inactive | inactive | – | – | – | – | –
O=C(O)COc1cc(Cl)c(Cl)cc1Cl | inactive | inactive | inactive | inactive | inactive | – | – | – | – | –
CCCCCCCCCCCCCl | inactive | inactive | inactive | inactive | inactive | – | – | – | – | –
O=S(=O)(F)C(F)(F)C(F)(F)C(F)(F)C(F)(F)F | inactive | inactive | inactive | inactive | inactive | – | – | – | – | –

Structure (SMILES) | outcome [1] | outcome [2] | outcome [3] | outcome [4] | outcome [5] | AC50 [5] | AC50 [3] | AC50 [1] | AC50 [2] | AC50 [4]
O=CCCl | – | – | – | – | – | 84.7 µM (active) | 60.9 µM (active) | 24.7 µM (active) | 25 µM (active) | 68.5 µM (active)
CN(N=O)c1ccc([N+](=O)[O-])cc1 | inactive | inactive | inactive | inactive | – | 26.8 µM (active) | – | – | – | –
CCOP(=S)(OCC)SCSc1cc(Cl)ccc1Cl | inactive | inactive | inactive | inactive | inactive | – | – | – | – | –
Cc1cc(Cl)ccc1N | inactive | inactive | inactive | inactive | – | 41.4 µM (active) and 33 µM (active) | – | – | – | –
CC(C)=CC1C(C(=O)OCc2cccc(Oc3ccccc3)c2)C1(C)C (stereo not given) | inactive | inactive | inactive | – | inactive | – | – | – | – | 22.3 µM (active)
N#CS | inactive | inactive | inactive | inactive | inactive | – | – | – | – | –
CNC(=O)N(C)c1nc2ccccc2s1 | inactive | inactive | inactive | inactive | – | 1.08 µM (active) | – | – | – | –
O=C(CCl)NCO | inactive | inactive | inactive | inactive | inactive | – | – | – | – | –
BrCCCCBr | inactive | inactive | inactive | inactive | inactive | – | – | – | – | –
Cc1c([N+](=O)[O-])c(C)c([N+](=O)[O-])c(C(C)(C)C)c1[N+](=O)[O-] | inactive | inactive | – | – | inactive | – | 100 µM (active) | – | – | 60.7 µM (active)
CCCCCCCCCCCCN(C)C | inactive | inactive | – | – | inactive | – | 33.4 µM (active) | – | – | 50.9 µM (active)
ClCc1ccccc1Cl | – | inactive | inactive | – | inactive | – | – | 83.5 µM (active) | – | 50.6 µM (active)
COCCl | inactive | inactive | inactive | inactive | inactive | – | – | – | – | –
O=S(=O)(c1ccc(Cl)cc1)c1cc(Cl)c(Cl)cc1Cl | – | inactive | – | – | inactive | – | 42.5 µM (active) | 37.8 µM (active) | – | 40.9 µM (active)
CN(C1CCCCC1)C1CCCCC1 | inactive | inactive | inactive | inactive | inactive | – | – | – | – | –
Cc1cc(SCc2sc(-c3ccc(C(F)(F)F)c(F)c3)nc2C)ccc1OCC(=O)O | inactive | inactive | inactive | – | inactive | – | – | – | – | 23.8 µM (active)
Cc1cc(-c2cc(C)c(N)c(C)c2)cc(C)c1N | inactive | inactive | – | inactive | – | 0.776 µM (active) | 37.8 µM (active) | – | – | –
CC(=O)C(F)(F)C(F)(F)F | inactive | inactive | inactive | inactive | inactive | – | – | – | – | –
CCCCN(CCCCO)N=O | inactive | inactive | inactive | inactive | inactive | – | – | – | – | –
